Data as given in PubChem BioAssay AID492952 (Southern Research Specialized Biocontainment Screening …, 2010).
In all, about 2,300 compounds went through this assay and about 1,500 (65%) were called active. The set was probably picked from earlier hits. The list shows a part of the results. Entries with a potency or affinity are not part of this list. A number with no mark means an inactive call. The rule behind the calls is not given here.

Assay: replicating M. tuberculosis growth inhibition, dose response, non-replicating M. tuberculosis project, H37Rv (AID 492952);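 note: Mycobacterium tuberculosis grown in culture; growth inhibition read after a week of incubation; 0% = bacteria alone untreated and 100% = bacteria with high antibiotic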
Conditions: series mostly up to 50 µM; inhibition: at the top concentration
With O=C(NNC(=O)c1cccs1)c1ccc(Br)o1 the “inhibition” value was -8.17%. In the case of Cc1nc2ccc(OC(=O)c3ccccc3)cc2s1, the “inhibition” value is reported as 29.8%. With Cc1ccc(-c2nnc(-c3ccccc3)o2)cc1 the “inhibition” value was 3.49%. In the case of O=C(COC(=O)CCC(=O)c1ccc(F)cc1)Nc1ccc(F)cc1F, the “inhibition” value is reported as -1.72%. In the case of O=C(NNC(=O)c1ncc(Cl)c(Cl)c1Cl)c1ccc(F)cc1, the “inhibition” value is reported as 5.84%. With O=C1c2ccccc2CC1Sc1nnc(-c2ccncc2)o1 (stereo not given) the “inhibition” value was 11.4%. For O=C(Nc1ccc(Cl)cc1Cl)c1cccc(N2C(=O)C=CC2=O)c1, the “inhibition” value was 14.2%. In the case of CCOc1ccccc1NC(=O)COn1nnc2ccc(Cl)cc21, the “inhibition” value is reported as -4.11%. In the case of C/C(=N\NC(=O)c1cccc(Cl)c1)C1C(=O)c2ccccc2C1=O, the “inhibition” value is reported as 0.13%. In the case of O=S(=O)(CCN1CCN(c2ccccn2)CC1)c1ccc(Cl)cc1Cl, the “inhibition” value is reported as 2.07%. With CC(=O)c1ccc(-c2nnc(CCC(=O)N(C)Cc3cccc4cnccc34)o2)s1 the “inhibition” value was -1.47%. With O=C(COc1cccc2ccccc12)Nc1ccc(Cl)cc1C(=O)O the “inhibition” value was 5.34%. With CCOC(=O)c1csc(COc2ccccc2Cl)n1 the “inhibition” value was -1.18%. With CCOc1cccc2cc(C(=O)NC(C)c3ccccc3)c(=N)oc12 (stereo not given) the “inhibition” value was 3.19%. With N=c1oc2ccc(Cl)cc2cc1C(=O)NC1CCCCCC1 the “inhibition” value was 2.7%. With O=C(Nc1nccs1)c1ccc(COc2ccc(Cl)cc2)o1 the “inhibition” value was -1.74%. For CCOC(=O)C(=O)Cc1nc2ccccc2s1, the “inhibition” value was 2.3%. For CCNC(=O)NC(=O)C(C)OC(=O)CCCSc1nc2ccccc2s1 (stereo not given), the “inhibition” value was 3.89%. In the case of CCOC(=O)NC(=O)COC(=O)CCCSc1nc2ccccc2s1, the “inhibition” value is reported as 6.54%. In the case of CC(C)CNc1nc(=S)nc(N(C)C)[nH]1, the “inhibition” value is reported as 1.1%. For COc1ccc(S(=O)(=O)NCc2ccc3c(c2)cc(C)n3C)cc1, the “inhibition” value was 7.34%. With CCOC(=O)c1c(-c2ccccc2)csc1NC(=O)CCN1CCOCC1 the “inhibition” value was 2.4%. In the case of COc1ccc2cc(C(=O)NCc3ccccc3CN3CCCC3)ccc2c1, the “inhibition” value is reported as 29.6%. For CC(NC(=O)OCc1ccccc1)c1ccccc1 (stereo not given), the “inhibition” value was -0.48%. For CCCCn1nnc(NC(=O)COc2ccc(Cl)c(C)c2)n1, the “inhibition” value was 12.5%. With O=c1c2c([N+](=O)[O-])cc([N+](=O)[O-])cc2nc2ccccn12 the “inhibition” value was 17.1%. In the case of COc1cc(Cl)cc(/C=N/NC(N)=O)c1O, the “inhibition” value is reported as 2.23%. In the case of CCSc1nc(O)c(C2OC(=O)c3c2ccc(OC)c3OC)c(=O)n1-c1ccccc1 (stereo not given), the “inhibition” value is reported as -2.58%. With NCCNc1ccc([N+](=O)[O-])c2cccnc12 the “inhibition” value was 6.01%. In the case of C/C(=N/NC(=O)c1ccco1)c1ccc(Br)s1, the “inhibition” value is reported as -2.18%. With C/C(=N\NC(=O)c1ccco1)c1cc(Cl)sc1Cl the “inhibition” value was 2.82%. For Cc1cccnc1NC(=O)COc1ccc2oc3c(c2c1)CCCC3, the “inhibition” value was 2.59%. With CCOC(=O)N1CCN(c2cc(C)c([N+](=O)[O-])cc2F)CC1 the “inhibition” value was 0.99%. For Cc1ccc(NC(=O)c2noc(C(C)C)c2[N+](=O)[O-])cc1, the “inhibition” value was 5.61%. For Cc1ccnc(-n2sc3ccccc3c2=O)n1, the “inhibition” value was -1.3%. In the case of O=c1ccn(-c2ccccc2)[nH]1, the “inhibition” value is reported as 4.15%. For O=c1oc(-c2ccccc2[N+](=O)[O-])nc2ccccc12, the “inhibition” value was 5.42%. With COc1ccc(OCc2n[nH]c(=S)o2)cc1 the “inhibition” value was -6.5%. For C=CC(=O)Oc1ccc(N2Cc3ccccc3C2=O)cc1, the “inhibition” value was -13.4%. With CN1CCN(Cc2cc(C(C)(C)C)c(O)c(C(C)(C)C)c2)CC1 the “inhibition” value was 0.19%. With CCCN1C(=O)SC(CC(=O)Nc2ccccc2)C1=O (stereo not given) the “inhibition” value was -14.1%. With CCCn1c(O)c(N=NC(=O)c2ccco2)c2ccccc21 the “inhibition” value was -4.81%. With CCCCn1c(N)c(-c2nc3ccccc3o2)c2c([N+](=O)[O-])nn(CC)c(=O)c21 the “inhibition” value was -4.02%. With C/C(=N\NC(=O)c1ccccc1)c1nc2ccccc2n1C the “inhibition” value was 5.23%. With Cc1cccc(CSc2nnc(-c3ccco3)o2)c1 the “inhibition” value was 9.12%. With Cc1cc(C)c(OCC(=O)Nc2nnc(-c3ccco3)o2)c(C)c1 the “inhibition” value was 28.4%. For CC1=CN2C(=N)/C(=C/c3ccc([N+](=O)[O-])o3)C(=O)N=C2S1, the “inhibition” value was 3.33%. With CN(/N=C/c1ccc([N+](=O)[O-])o1)c1ccccc1 the “inhibition” value was 6.49%. For Cc1cc(C)n(-c2ccc(C(=O)OCC(=O)Nc3cc(Cl)ccc3[N+](=O)[O-])cc2)n1, the “inhibition” value was 0.57%. In the case of COC(=O)C1=C(C)N(CC2CC2)C(=NCc2cccc(Cl)c2)N[C@H]1c1ccccc1, the “inhibition” value is reported as 16.6%. With CCCC(C)C(=O)Nc1ccc(Cl)cn1 (stereo not given) the “inhibition” value was 1.28%. In the case of CC(C(=O)OCC(=O)c1ccccc1)N1C(=O)C2C3CCC(C3)C2C1=O (stereo not given), the “inhibition” value is reported as -2.54%. With CC(Cc1ccccc1Sc1ccccc1)N(C)C (stereo not given) the “inhibition” value was 5.59%. With Cc1ccc(-c2ccc(/C=N/NC(=O)CN3CCCC3)o2)cc1Cl the “inhibition” value was 8.7%. For CN1CCN(/N=C/c2ccc(-c3ccc([N+](=O)[O-])cc3Cl)o2)CC1, the “inhibition” value was 1.44%. In the case of COc1ccc(Cl)cc1N=Cc1c(O)c2ccccc2oc1=O, the “inhibition” value is reported as 2.85%. With COc1ccccc1-n1c(=O)oc2ccc(Cl)cc2c1=O the “inhibition” value was 0.52%. In the case of O=C(N/N=C\c1ccccc1OCc1ccccc1)c1ccco1, the “inhibition” value is reported as 2.01%. For O=C(N[C@@H]1C[C@H]2CC[C@@H]1C2)c1ccco1, the “inhibition” value was -3.89%. For Cc1ccc(C(=O)NCCOc2cccc(C)c2)cc1, the “inhibition” value was 10.5%.
